Laboratory results from PubChem BioAssay.
Active and inactive are the calls of the source.

experiment: plasmodial surface anion channel blockers, osmotic lysis – cell-based, P. falciparum Indochina, OD700, 18 h, primary screen (AID 1157); details: P. falciparum Indochina infected erythrocytes, osmotic lysis OD700, 18 h; higher = more signal, called active from +8 up or from −8 down

z-score, inactive:
C=C(C)c1cc2c(c(CCCCCC)n1)[Si](C(C)C)(C(C)C)OC2 0.778
COc1ccc(NC(=O)O[C@H]2[C@H](OC(=O)Nc3ccccc3)[C@H](OC(=O)Nc3ccccc3)[C@@H](OC)O[C@@H]2CO)cc1 0.889
CCCCC(O)C1C=CC2C(=O)N(c3ccccc3)C(=O)C2N1Nc1ccc(C(C)C)cc1 (stereo not given) 1.39
[N-]=[N+]=NCc1ccccc1C[C@@]1(C(=O)N2CCOCC2)N=C(c2ccc(OCCCO)cc2)O[C@@H]1c1ccccc1 0.889
CC(c1ccccc1)C(O)C1C=CC2C(=O)N(c3ccccc3)C(=O)C2N1Nc1ccc([N+](=O)[O-])cc1 (stereo not given) 1.61
COc1ccc(CN(C2=CC[C@@]3(C(N)=O)C(=O)C(Cl)=C(Cl)C(=O)[C@@]3(C#N)C2)S(=O)(=O)c2ccc(Br)cc2)cc1 -2.3
COC(=O)CCCCCCC(=O)Nc1ccc(NC(=O)CCCC[P+](c2ccccc2)(c2ccccc2)c2ccccc2)cc1 1.43
CC(C)N1C(=O)C[C@@](C(=O)NCCCN(C)C)(c2ccc([N+](=O)[O-])cc2)[C@H]1c1ccc(CO)cc1 0.891
CCOC(=O)C1=CC[C@@H](c2ccc(OCc3ccccc3)c(OC)c2)N(S(=O)(=O)c2ccc(C)cc2)[C@H]1c1ccc(SC)cc1 0.387
COC(=O)c1c2oc(c1C(=O)OC)C(=O)N(C)Cc1cn(nn1)C[C@H](Cc1ccccc1)NC(=O)N[C@H](CO)CC2 0.728
O=C1OCC=C[C@H]2OC34C=CCN(Cn5nnc6ccccc65)C(=O)[C@H]3N(CCCO)C(=O)[C@@H]4[C@@H]12 (stereo not given in full) -0.602
C[C@@H]1ON(c2ccc(C(=O)OC(C)(C)C)cc2)[C@H](c2ccc(O)cc2)[C@H]1C(=O)N1C(=O)OC[C@H]1Cc1ccccc1 0.87
COCCOC(=O)N1C(=O)[C@@]2(c3cc(C#CC4=CCCCC4)ccc31)[C@H](C(N)=O)[C@H]1C(=O)O[C@H](c3ccccc3)[C@H](c3ccccc3)N1[C@@H]2c1ccccc1OCCO 2.15
COC(=O)[C@@]1(Cc2ccc(OC)cc2)[C@@H]2C(=CC(=O)[C@H]2CC(=O)C(=O)N(C)C)CN1C(=O)c1ccccc1 1.38
C=CC1c2cc(O)c(OC)cc2CCN1Cc1cc2c(cc1Br)OCO2 (stereo not given) 1.01
C=CCC(OC(C)=O)[C@@H]1[C@@H](N(Cc2cc3ccccc3o2)C(=O)c2ccc(C)cc2)c2cc(OCCCO)ccc2N1C(=O)Cc1ccc(OC)cc1 (stereo not given in full) 0.211
COc1cc(OC)c(C(O)C2C=CC3C(=O)N(c4ccccc4)C(=O)C3N2Nc2ccccc2)cc1Br (stereo not given) 2.03
Cc1ccc(S[C@]2(C(=O)NCC(F)(F)F)CC(=O)N(Cc3ccccc3)[C@@H]2c2ccc(CO)cc2I)cc1 0.279
COC(=O)c1ccc([C@H](NC(=O)c2ccco2)[C@]2(C)C[C@H]2C2CCCCC2)cc1 1.3
NC(N)=NCCCn1cc(CNC(=O)[C@@H](N)Cc2ccccc2)nn1 0.36
COC(=O)c1nc2oc1CC[C@@H](CO)NC(=O)N(C)Cc1cnnn1C[C@H](Cc1ccccc1)NC2=O 0.409
COCCOC(=O)N1C(=O)[C@@]2(c3cc(C#CC4=CCCCC4)ccc31)[C@H](c1ccc(OCCO)cc1)N1[C@H](c3ccccc3)[C@H](c3ccccc3)OC(=O)[C@H]1[C@@H]2C(=O)N1CCN(c2ncccn2)CC1 0.799
CC(C)(C)OC(=O)CC[C@]1(C(=O)NCC(O)CO)N=C(c2ccc(OCCCO)cc2)O[C@H]1c1ccccc1 (stereo not given in full) -1.32
O=C1O[C@H](c2ccccc2)[C@H](c2ccccc2)N2[C@H]1[C@@H](C(=O)Nc1nc3ccccc3s1)[C@]1(C(=O)Nc3ccccc31)[C@H]2c1ccc(OCCO)cc1 2.31
C=CC[C@]1(C(=O)NCCN2CCOCC2)N=C(c2ccc(OCCCO)cc2)O[C@H]1c1ccccc1CN=[N+]=[N-] 0.79
COCCCNC(=O)[C@@]1(Cc2ccccc2CN=[N+]=[N-])N=C(c2ccc(OCCCO)cc2)O[C@H]1c1ccccc1 1.16
CN(C)C(=O)[C@@]1(CCS(=O)(=O)c2ccccc2)N=C(c2ccc(OCCCO)cc2)O[C@H]1c1ccccc1 1.48
CCOC(=O)C1CCCCN1 (stereo not given) 0.0086
C=C(/C(=C/C[C@H](OC(=O)c1ccncc1)c1ccc(CO)o1)c1cc(C(=O)OC)ccc1OC)C(C)C 0.136
COC(=O)[C@@]1(Cc2ccccc2)[C@H]2c3cc(C(=O)N(C)C)n(CCN4CNCC4=O)c3C[C@H]2CN1C(=O)c1ccccc1 0.789
O=C1O[C@H](c2ccccc2)[C@H](c2ccccc2)N2[C@H]1[C@@H](C(=O)Nc1nc3ccccc3s1)[C@]1(C(=O)Nc3ccc(C#CC4(O)CCCCCC4)cc31)[C@H]2c1ccccc1OCCO 1.56
CCOC(=O)C[C@H]1[C@H](OC(=O)c2ccccc2-c2ccccc2)[C@@H](NC(=O)C2CCCCC2)c2cc(OCCCO)ccc2N1C(=O)Cc1ccc(OC)cc1 0.256
CN(C)CCCNC(=O)[C@@]1(C)c2ccccc2C(=O)N(Cc2ccccc2)[C@H]1c1ccc(CO)cc1 0.377
NC(=O)N1C(=O)C2C(C1=O)C1C=C(CCCO)C2C(c2cccs2)N1Cc1cccc(OC(F)(F)F)c1 (stereo not given) 0.872
COc1ccc(NC(=O)O[C@H]2[C@H](OC(=O)Nc3ccccc3)[C@@H](OC(=O)Nc3ccccc3)[C@@H](OC)O[C@@H]2CO)cc1 0.373
